Results from PubChem BioAssay.

Tested on: not listed separately
Experiment: RPMI8226 myeloma cell viability, profiling panel, resazurin fluorescence, basal, 24 h, PK04 Diversity Set (AID 1180);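 note: RPMI8826 multiple myeloma cell line at 5000 cells per well; test concentration not given here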
Settings: higher = more signal

SMILES	z-score
NCCCCCNC(=O)[C@@H]1C[C@@H]2C(=O)N3CCC[C@H]3C(=O)N2[C@@H]1c1ccc(O)cc1	0.272
O=C1OCCC/C=C\[C@H]2OC34C=CCN(c5ccc6ccccc6c5)C(=O)[C@H]3N(CCCO)C(=O)[C@@H]4C12 (stereo partly specified)	0.375
CC(=O)NCCCC[C@@H]1NC(=O)[C@@H]2C[C@H](C(=O)NCCCCCCN)[C@H](c3cccc(OCCO)c3)N2C1=O	-0.257
COCCOC(=O)N1C(=O)[C@@]2(c3cc(C#CCNC(N)=O)ccc31)[C@H](c1ccc(OCCO)cc1)N1[C@H](c3ccccc3)[C@H](c3ccccc3)OC(=O)[C@H]1[C@@H]2C(N)=O	0.637

Molecular target: E3 ubiquitin-protein ligase XIAP (Homo sapiens) (UniProt P98170)
Experiment: XIAP binders, primary screen, biophysical, small-molecule microarray, fluorescence 635 nm (AID 1181);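 note: score merges 667 nm emission and signal to noise over triplicate slides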
Settings: small-molecule microarray binding, higher = more signal

Chain of E3 ubiquitin-protein ligase XIAP (Homo sapiens) (P98170 whole entry, looked up): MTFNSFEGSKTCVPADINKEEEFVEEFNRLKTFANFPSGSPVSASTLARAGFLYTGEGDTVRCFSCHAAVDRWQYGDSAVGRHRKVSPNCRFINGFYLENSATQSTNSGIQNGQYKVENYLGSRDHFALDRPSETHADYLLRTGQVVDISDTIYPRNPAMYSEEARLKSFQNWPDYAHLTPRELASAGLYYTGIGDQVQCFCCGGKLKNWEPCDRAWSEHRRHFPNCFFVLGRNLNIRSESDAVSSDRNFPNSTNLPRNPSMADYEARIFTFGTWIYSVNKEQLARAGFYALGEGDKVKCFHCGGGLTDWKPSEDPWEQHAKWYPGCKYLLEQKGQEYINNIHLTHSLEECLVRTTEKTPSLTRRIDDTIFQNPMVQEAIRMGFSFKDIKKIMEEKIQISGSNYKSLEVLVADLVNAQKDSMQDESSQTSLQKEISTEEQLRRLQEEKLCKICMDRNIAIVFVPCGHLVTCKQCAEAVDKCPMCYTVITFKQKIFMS

SMILES	composite z-score
CC(C)(C)OC(=O)CC[C@]1(C(=O)N2CCCCC2)COC(c2ccc(OCCCO)cc2)=N1	0.162
O=C1[C@@]23C=C(Br)[C@H](C[C@@H]2COC3)[C@@]12CO2	-0.102
O=C1C[C@@](C(=O)NCc2ccccc2)(c2ccc([N+](=O)[O-])cc2)[C@@H](c2ccc(CO)cc2I)N1CC12CC3CC(CC(C3)C1)C2	-0.227
O=C1C[C@@](C(=O)NCC(F)(F)F)(c2ccc([N+](=O)[O-])cc2)[C@@H](c2ccc(CO)cc2)N1CC12CC3CC(CC(C3)C1)C2	0.144
CN1C(=O)C2C=CC(C(O)c3ccc(I)cc3)N(Nc3ccccc3)C2C1=O (stereo unspecified)	0.114
COc1cc(C(O)C2C=CC3C(=O)N(Cc4ccccc4)C(=O)C3N2n2cnnc2)cc(OC)c1OC (stereo unspecified)	0.0546
C=C(COC)/C(=C/C[C@@H](OC(=O)c1ccncc1)c1ccccc1OCCO)c1cc(C(=O)OC)ccc1OC	-0.211
